Source: PubChem (National Center for Advancing Translational Sciences (NCATS))
D3 antag: blocks the human D3 dopamine receptor; P35462; D3R cells, DiscoveRx beta-arrestin luminescence, antagonist mode; stronger effect = lower value; max response, negative = inhibition, %; 2.5% of 360,000 active; in the data active means max response below about -50%; inconclusive means no clear call, values can overlap the other calls; further: on the % scale 0 is the no-effect control and ±100 the full control effect
Target sequence (P35462 whole entry, looked up): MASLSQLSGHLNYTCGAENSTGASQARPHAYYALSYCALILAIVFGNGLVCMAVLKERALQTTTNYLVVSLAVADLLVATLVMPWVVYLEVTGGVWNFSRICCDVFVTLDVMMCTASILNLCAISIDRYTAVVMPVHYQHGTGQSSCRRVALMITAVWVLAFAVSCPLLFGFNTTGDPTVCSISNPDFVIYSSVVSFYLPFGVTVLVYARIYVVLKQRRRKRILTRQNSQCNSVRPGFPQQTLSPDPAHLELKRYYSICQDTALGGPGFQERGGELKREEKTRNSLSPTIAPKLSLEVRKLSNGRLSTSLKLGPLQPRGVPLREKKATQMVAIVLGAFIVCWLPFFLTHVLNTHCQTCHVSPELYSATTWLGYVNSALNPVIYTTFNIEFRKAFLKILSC
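Cells expressing the human receptor were seeded at 1500 cells/well, incubated overnight at 37 degrees C in 5% CO2, then exposed to library compounds with dopamine controls for 90 minutes at 37 degrees C before luminescent detection.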
DT40 TDP1 no CPT: qHTS for Inhibitors of human tyrosyl-DNA phosphodiesterase 1 (TDP1): qHTS in cells in absence of CPT. DT40 Tdp1-/- hTDP1 cells, no CPT, ATP luminescence, 48 h. Potency, µM (series often up to 46.2 µM), without a hit: top-dose activity change, negative = growth inhibition, hits mostly inhibitors. 15% of 420,000 active; further: potency means the concentration at half of the fitted maximal effect; on the % scale 0 is the no-effect control and ±100 the full control effect; nearly all actives have a fitted effect of over 55% in size
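Luminescent ATP content (CellTiter-Glo) served as the growth readout. Knockout chicken DT40 cells expressing human TDP1 were exposed to compounds without camptothecin for a minimum 48 hr at 37 °C.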
TDP1 cell CPT: growth inhibition of DT40 Tdp1-/-;hTDP1 cells with camptothecin (screen for TDP1 inhibitors). chicken DT40 Tdp1-/-;hTDP1 cells + 20 nM CPT, ATP luminescence, 48 h. Potency, µM (series often up to 46.2 µM), without a hit: at the highest dose activity change, negative = growth inhibition, hits mostly inhibitors. 12% of 420,000 active. AID 686979; further: potency means the concentration at half of the fitted maximal effect; on the % scale 0 is the no-effect control and ±100 the full control effect; nearly all actives have a fitted effect of over 55% in size
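Chicken DT40 Tdp1-/- cells stably complemented with human TDP1 were seeded at 400 cells/well in medium containing 20 nM camptothecin, exposed to pin-transferred compounds, and grown at 37 °C for at least 48 hr. Viability was read as ATP luminescence.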
ClpP mod: qHTS Assay for Activators of ClpP; 1.9% of 340,000 active; Potency, µM (titrated, usually from 57.5 µM), without a hit: at the highest dose activity change, negative = active; ATP-dependent Clp protease proteolytic subunit (Bacillus subtilis (strain 168)), P80244; purified B. subtilis ClpP, FRET peptide cleavage, 20 min; active means well fitted falling curve with a large enough effect; inconclusive means small, poorly fitted or top-dose-only effect; inactive means no such curve, though single readings can be large or run the other way; further: potency means the concentration at half of the fitted maximal effect; the source files actives as falling curves though it sought activators and does not explain the sign; nearly all actives have a fitted effect of over 65% in size
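Buffer: 100 mM Tris/HCl pH8, 100 mM KCl, 0.05% low protease BSA, 2.5% glycerol, 0.01% Tween-20. ClpP 10 microg/mL final; 20 min RT; delta FRET normalized to ADEP and DMSO controls.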
D3 ag: agonists of human D3 dopamine receptor; D3R DiscoveRx beta-arrestin cells, luminescence, 90 min; max activation, %; P35462; 0.58% of 410,000 active; in the data active means max activation above about 30%; further: 0% is about no effect
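Cells at 1500/well, incubated overnight, then treated with pinned compounds (dopamine as control) for 90 min at 37 degrees C. DiscoveRx reagent added for 30 - 60 minutes at room temperature; luminescence read.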
IL-1B inflam inh: blocks inflammasome-driven IL-1 beta release; 4.7% of 360,000 active; activity change, % at 57.5 µM; THP-1 LPS/ATP IL-1B secretion, AlphaLISA, 16 h; stronger effect = lower value; in the data active means activity change below about -50%; inconclusive means mostly about -30% to -49%; further: on the % scale 0 is the no-effect control and ±100 the full control effect
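Secreted IL-1B measured by AlphaLISA bead assay after 16 h compound exposure of THP-1 cells; compounds (final up to 57.5 uM) added 1 h before LPS (250 ng/mL) and ATP (1.25 mM) stimulation; lower signal means less secretion.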
Numbers without * were called inactive; i = inactive; ? = inconclusive; . = no result given. Compounds with a hit are over-represented: about 21% of the library has one in this group of screens. Unless noted, the call rests on the fitted dose curve; in most records, active means well fitted inhibition curve with a large enough effect; inconclusive means small, poorly fitted or top-dose-only effect; inactive means flat fitted curve, though single readings scatter.

SMILES | D3 antag | DT40 TDP1 no CPT | TDP1 cell CPT | ClpP mod | D3 ag | IL-1B inflam inh
COc1ccc(N2CCN(c3ncccc3C#N)CC2)cc1 | -14 | -23% | 1% | -2% | -9 | -5
CCC(=O)N1CCN(c2ccccc2NC(=O)COc2ccc(C(C)C)cc2)CC1 | 1 | 16µM* | ? | 2% | -1 | 0
O=Cc1ccccc1-n1cccn1 | 4 | 9% | 17% | . | 5 | 0
COc1ccc2c(c1)OC/C(=C\c1ccc(OC)c(O)c1)C2=O | . | 1µM* | 1.5µM* | . | . | .
COc1ccc(/C=C/c2cc(-c3ccc(C)cc3)o[n+]2C)cc1 | -4 | 0.26µM* | 0.26µM* | ? | -5 | -120*
C#CCOCCOCCOCCNc1nc(N2CCN(C(=O)CCCCCCCCCCNC(=O)[C@H](CCCCN)n3cc(C)nn3)CC2)nc(N2CCN(C(=O)CCCCCCCCCCNC(=O)[C@@H]([C@H](C)O)n3cc(C)nn3)CC2)n1 | 22 | ? | ? | -2% | 0 | -60*
CCOc1ccc(Cn2c(CNS(=O)(=O)c3cccs3)nc3cccnc32)cc1 | . | 23µM* | ? | -4% | 8 | .
COc1ccc(/C=C2/Sc3ccc(C(=O)NCCN4CCCCCC4)cc3NC2=O)cc1 | -15 | 3.3µM* | 3.7µM* | -2% | 2 | -90*
Cc1ccc(C)n1-c1ccc(C(=O)NCC2CCCO2)cc1 (configuration not stated) | 5 | 13µM* | 13µM* | -8% | -9 | ?
COc1cc(/C=N/N2CCCCC2)cc([N+](=O)[O-])c1O | -65* | -8% | -1% | . | -11 | -21
COc1ccc(/C=C/C(=O)OCC(=O)NC(C)CCc2ccccc2)cc1OC (configuration not stated) | -18 | -10% | -18% | -26% | 2 | 4
O=C(N/N=C/c1c(F)cccc1Cl)c1ccc(Cn2cc(Br)cn2)o1 | -23 | -8% | -9% | -8% | -24 | ?
COc1ccc(/C=C/C(=O)Nc2ccc(Cl)c(Cl)c2)cc1OC | . | 21µM* | ? | ? | -9 | .
CCN1CCN(Cc2cc(=O)oc3cc4c(cc23)CCC4)CC1 | ? | -13% | -7% | -23% | -5 | -5
CNc1oc(/C=C/c2cccc(OC)c2)nc1C#N | -12 | ? | -24% | 4% | 4 | ?
Cc1c(CCO)c(=O)n2c([nH]c3ccccc32)c1C#N | -4 | 5% | -18% | 4% | 3 | -3
O=C(c1ccc(SCc2ccco2)c([N+](=O)[O-])c1)N1CCOCC1 | -7 | -25% | -16% | 1% | -14 | -5
CC(NC(=O)/C(C#N)=C/c1ccc(N2CCOCC2)cc1)c1ccccc1 (configuration not stated) | -8 | 9.2µM* | 13µM* | . | -4 | ?
OC[C@@H]1CN(Cc2ccccc2)C[C@H](n2cnc3c(N4CCN(c5ccccc5)CC4)ncnc32)O1 | -21 | ? | ? | -6% | 8 | -6
COCC(C)NC(=O)CSc1nc2cc(S(=O)(=O)N3CCCCC3)ccc2o1 (configuration not stated) | 1 | -17% | -28% | 0% | -1 | 37
O=C(CCN1C(=O)[C@@H]2Cc3ccccc3CN2C1=O)N[C@@H](Cc1ccccc1)C(=O)O | 19 | 0% | -12% | 0% | 20 | 8
Cc1cccc(N2CCN(C(=O)CSc3nc4ccccc4nc3N3CC(C)OC(C)C3)CC2)c1C (configuration not stated) | 39 | 4.1µM* | 2.1µM* | 0% | 76* | 16
Cc1ccccc1NC(=O)c1c(F)c(F)c(F)c(F)c1F | -11 | 4% | -11% | 0% | -11 | -19
